# Experimental data reported in the supplement of paper PMC8728848.
# Shown is part of a subset that was picked to be rich in the strongest signals.
# How the values were obtained:
# Assay in all cases: glycan array binding signal (z-score within array); higher = stronger binding
# Conditions in all cases: glycan notation: IUPAC condensed, linker removed
# [1] = molecular target: Gal(b1-4)GlcNAc(b1-3)Gal(b1-4)GlcNAc(b1-3)Gal(b1-4)GlcNAc(b1-3)Gal(b1-4)GlcNAc(b1-3)Gal(b1-4)GlcNAc(b1-2)Man(a1-3)[Gal(b1-4)GlcNAc(b1-3)Gal(b1-4)GlcNAc(b1-3)Gal(b1-4)GlcNAc(b1-3)Gal(b1-4)GlcNAc(b1-3)Gal(b1-4)GlcNAc(b1-2)Man(a1-6)]Man(b1-4)GlcNAc(b1-4)[Fuc(a1-6)]GlcNAc
# Procedure, shortened: (§1)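 Glycan array data were curated from 3228 arrays in the Consortium for Functional Glycomics database and kept only where the protein sequence was available. Glycan names were converted to IUPAC-condensed notation, and columns mapping to the same glycan were averaged. The binding signal is a within-array Z-score, averaged across arrays of the same protein sequence at different concentrations or buffers and across linkers. Negative Z-scores can be read as non-binding.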
# [2] = molecular target: Gal(b1-4)GlcNAc(b1-3)Gal(b1-4)GlcNAc(b1-3)Gal(b1-4)GlcNAc(b1-3)Gal(b1-4)GlcNAc(b1-3)Gal(b1-4)GlcNAc(b1-2)[Gal(b1-4)GlcNAc(b1-3)Gal(b1-4)GlcNAc(b1-3)Gal(b1-4)GlcNAc(b1-3)Gal(b1-4)GlcNAc(b1-3)Gal(b1-4)GlcNAc(b1-6)]Man(a1-6)[Gal(b1-4)GlcNAc(b1-3)Gal(b1-4)GlcNAc(b1-3)Gal(b1-4)GlcNAc(b1-3)Gal(b1-4)GlcNAc(b1-3)Gal(b1-4)GlcNAc(b1-2)Man(a1-3)]Man(b1-4)GlcNAc(b1-4)[Fuc(a1-6)]GlcNAc
# Procedure, shortened: as §1
# [3] = molecular target: Gal(b1-4)GlcNAc(b1-3)Gal(b1-4)GlcNAc(b1-3)[Gal(b1-4)GlcNAc(b1-3)Gal(b1-4)GlcNAc(b1-6)]GalNAc
# Procedure, shortened: as §1
# Gal3S(b1-4)GlcNAc = molecular target: Gal3S(b1-4)GlcNAc
# Procedure, shortened: as §1
# [4] = molecular target: GalNAc(b1-3)Gal(a1-4)Gal(b1-4)GlcNAc
# Procedure, shortened: as §1
# [5] = molecular target: GlcNAc(a1-4)Gal(b1-4)GlcNAc(b1-3)Gal(b1-4)[Fuc(a1-3)]GlcNAc(b1-3)Gal(b1-4)[Fuc(a1-3)]GlcNAc
# Procedure, shortened: as §1
# [6] = molecular target: GlcNAc(b1-3)Gal(b1-4)GlcNAc(b1-3)Gal(b1-4)GlcNAc(b1-2)Man(a1-3)[GlcNAc(b1-3)Gal(b1-4)GlcNAc(b1-3)Gal(b1-4)GlcNAc(b1-2)Man(a1-6)]Man(b1-4)GlcNAc(b1-4)GlcNAc
# Procedure, shortened: as §1
# [7] = molecular target: GlcNAc(b1-3)Gal(b1-4)GlcNAc(b1-3)Gal(b1-4)GlcNAc(b1-3)Gal(b1-4)GlcNAc(b1-2)Man(a1-3)[GlcNAc(b1-3)Gal(b1-4)GlcNAc(b1-3)Gal(b1-4)GlcNAc(b1-3)Gal(b1-4)GlcNAc(b1-2)Man(a1-6)]Man(b1-4)GlcNAc(b1-4)[Fuc(a1-6)]GlcNAc
# Procedure, shortened: as §1
# [8] = molecular target: GlcNAc(b1-3)Gal(b1-4)GlcNAc(b1-3)Gal(b1-4)GlcNAc(b1-3)Gal(b1-4)GlcNAc(b1-3)Gal(b1-4)GlcNAc(b1-2)Man(a1-3)[GlcNAc(b1-3)Gal(b1-4)GlcNAc(b1-3)Gal(b1-4)GlcNAc(b1-3)Gal(b1-4)GlcNAc(b1-3)Gal(b1-4)GlcNAc(b1-2)Man(a1-6)]Man(b1-4)GlcNAc(b1-4)[Fuc(a1-6)]GlcNAc
# Procedure, shortened: as §1
# [9] = molecular target: GlcNAc(b1-3)Gal(b1-4)GlcNAc(b1-3)Gal(b1-4)GlcNAc(b1-3)Gal(b1-4)GlcNAc(b1-3)Gal(b1-4)GlcNAc(b1-2)[GlcNAc(b1-3)Gal(b1-4)GlcNAc(b1-3)Gal(b1-4)GlcNAc(b1-3)Gal(b1-4)GlcNAc(b1-3)Gal(b1-4)GlcNAc(b1-6)]Man(a1-6)[GlcNAc(b1-3)Gal(b1-4)GlcNAc(b1-3)Gal(b1-4)GlcNAc(b1-3)Gal(b1-4)GlcNAc(b1-3)Gal(b1-4)GlcNAc(b1-2)Man(a1-3)]Man(b1-4)GlcNAc(b1-4)[Fuc(a1-6)]GlcNAc
# Procedure, shortened: as §1
# GlcNAc(b1-3)Man = molecular target: GlcNAc(b1-3)Man
# Procedure, shortened: as §1
# [10] = molecular target: Neu5Ac(a2-3)Gal(b1-3)GalNAc
# Procedure, shortened: as §1
# [11] = molecular target: Neu5Ac(a2-3)Gal(b1-3)GalNAc(b1-4)[Neu5Ac(a2-3)]Gal(b1-4)Glc
# Procedure, shortened: as §1
# [12] = molecular target: Neu5Ac(a2-3)Gal(b1-3)GlcNAc(b1-2)Man(a1-3)[GlcNAc(b1-4)][Neu5Ac(a2-3)Gal(b1-3)GlcNAc(b1-2)Man(a1-6)]Man(b1-4)GlcNAc(b1-4)GlcNAc
# Procedure, shortened: as §1
# [13] = molecular target: Neu5Ac(a2-3)Gal(b1-3)[Neu5Ac(a2-6)]GalNAc
# Procedure, shortened: as §1
# [14] = molecular target: Neu5Ac(a2-3)Gal(b1-4)GlcNAc(b1-2)Man(a1-3)[Neu5Ac(a2-3)Gal(b1-4)GlcNAc(b1-2)Man(a1-6)]Man(b1-4)GlcNAc(b1-4)GlcNAc
# Procedure, shortened: as §1
# [15] = molecular target: Neu5Ac(a2-3)Gal(b1-4)GlcNAc(b1-3)Gal(b1-3)GlcNAc
# Procedure, shortened: as §1
# [16] = molecular target: Neu5Ac(a2-3)Gal(b1-4)GlcNAc(b1-3)Gal(b1-4)GlcNAc(b1-2)Man(a1-3)[Neu5Ac(a2-3)Gal(b1-4)GlcNAc(b1-3)Gal(b1-4)GlcNAc(b1-2)Man(a1-6)]Man(b1-4)GlcNAc(b1-4)GlcNAc
# Procedure, shortened: as §1
# [17] = molecular target: Neu5Ac(a2-3)Gal(b1-4)GlcNAc(b1-3)Gal(b1-4)[Fuc(a1-3)]GlcNAc
# Procedure, shortened: as §1
# [18] = molecular target: Neu5Ac(a2-3)Gal(b1-4)[Fuc(a1-3)]GlcNAc(b1-3)Gal(b1-4)[Fuc(a1-3)]GlcNAc(b1-3)Gal(b1-4)[Fuc(a1-3)]GlcNAc
# Procedure, shortened: as §1
# [19] = molecular target: Neu5Ac(a2-3)[GalNAc(b1-4)]Gal(b1-4)Glc
# Procedure, shortened: as §1
# [20] = molecular target: Neu5Ac(a2-6)Gal(b1-3)GlcNAc(b1-3)[Gal(b1-4)GlcNAc(b1-6)]Gal(b1-4)Glc
# Procedure, shortened: as §1
# [21] = molecular target: Neu5Ac(a2-8)Neu5Gc(a2-3)Gal(b1-4)GlcNAc
# Procedure, shortened: as §1
binder,measurement,setting,value
SJCP1084 (Schistosoma japonicum) (protein) MRIINLVIISTALLLINLLQTKSQANGEDTKNGTPDDPGLTKSTELKVEVQALLKDKKTNMRVKWNENLLDNTKPEYHNLRDEACELLLQIVRSVVPLSQDDGECKDVTFTKYVVGTKDGAVNVKLTITFKDSVAINQKPMDLKLKLENDFKNLQSESTLKATKPTFTVKVEKRLIPISKPQTTPPTTAKNDASKENVGDIGGEDSTVPTAAPATAASANEEKDEGDKDNKDSQHPNVLTSNVNDRNLIIALVALMILAIGVALTAAVKQR,glycan array binding signal (z-score),[1],4.28
same,glycan array binding signal (z-score),[2],4.79
same,glycan array binding signal (z-score),[3],1.47
same,glycan array binding signal (z-score),Gal3S(b1-4)GlcNAc,-0.79
same,glycan array binding signal (z-score),[4],0.632
same,glycan array binding signal (z-score),[5],2.09
same,glycan array binding signal (z-score),[6],1.03
same,glycan array binding signal (z-score),[7],1.66
same,glycan array binding signal (z-score),[8],-0.466
same,glycan array binding signal (z-score),[9],2.68
same,glycan array binding signal (z-score),GlcNAc(b1-3)Man,0.248
same,glycan array binding signal (z-score),[10],-0.71
same,glycan array binding signal (z-score),[11],-0.565
same,glycan array binding signal (z-score),[12],-0.628
same,glycan array binding signal (z-score),[13],-0.036
same,glycan array binding signal (z-score),[14],0.105
same,glycan array binding signal (z-score),[15],-0.757
same,glycan array binding signal (z-score),[16],-0.701
same,glycan array binding signal (z-score),[17],-0.263
same,glycan array binding signal (z-score),[18],0.379
same,glycan array binding signal (z-score),[19],-0.474
same,glycan array binding signal (z-score),[20],-0.092
same,glycan array binding signal (z-score),[21],-0.605
